# Source: PubChem BioAssay (NCATS)
# Inconclusive results are not listed. A call without a number means that no potency is given here. Active and inactive are the calls of the source. Unless noted, calls come from the whole dose curve.
# Assays:
# [1] = biological target: Alpha-galactosidase (Coffea arabica) (UniProt Q42656); assay: Counterscreen for Glucocerebrosidase Inhibitors: qHTS Assay for Coffee Bean alpha-Galactosidase at pH 4.5 (AID 957; active = well fitted curve in the direction sought with a large enough effect; an effect the other way counts as inactive or inconclusive)
# Outline: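 Green coffee bean enzyme (2 nM final) was incubated with compounds (0.7 nM to 77 uM) and 4-methylumbelliferyl alpha-D-galactopyranoside (80 uM final) in 50 mM citric acid, 0.005% Tween-20, pH 4.5, 20 min at room temperature; AC50 from Hill fits.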
# [2] = biological target: Alpha-galactosidase (Coffea arabica) (UniProt Q42656); assay: Counterscreen for Glucocerebrosidase Inhibitors: qHTS Assay for Coffee Bean alpha-Galactosidase at pH 5.9 (AID 998; active = well fitted curve in the direction sought with a large enough effect; an effect the other way counts as inactive or inconclusive)
# Outline: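 Compounds were titrated from 0.7 nM to 77 uM against green coffee bean alpha-galactosidase (2 nM) using 80 uM fluorogenic 4-methylumbelliferyl substrate. After 20 min at room temperature, reactions were stopped at pH 10 and read by fluorescence.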
# [3] = Inducers of the Endoplasmic Reticulum Stress Response (ERSR) in human glioma: Validation (AID 504836; active = well fitted curve in the direction sought with a large enough effect; an effect the other way counts as inactive or inconclusive)
# Outline: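 ERSR induction read as luciferase luminescence (Bright-Glo, 10 min at room temperature) in stably transfected human U87-MG glioma cells exposed to compounds for 16 h, using GRP78 as sensor.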
# [4] = qHTS for Inhibitors of the Functional Ribonucleoprotein Complex (vRNP) of Lassa (LASV) Arenavirus: LASV Primary Screen - GLuc reporter signal (AID 1347082; calls by dose curve; tested in HEK293 reporter line; note: nearly all actives have a fitted effect of over 60% in size; note: potency is the fitted concentration of half-maximal effect)
# [5] = qHTS for Inhibitors of the Functional Ribonucleoprotein Complex (vRNP) of Lymphocytic Choriomeningitis Arenaviruses (LCMV): Viability assay - alamar blue signal for LCMV Primary Screen (AID 1347085; calls by dose curve; tested in HEK293 reporter line; note: nearly all actives have a fitted effect of over 80% in size; note: potency is the fitted concentration of half-maximal effect)
# [6] = biological target: Nucleoprotein (Lymphocytic choriomeningitis virus (strain Armstrong)) (UniProt P09992); assay: qHTS for Inhibitors of the Functional Ribonucleoprotein Complex (vRNP) of Lymphocytic Choriomeningitis Arenaviruses (LCMV): LCMV Primary Screen - GLuc reporter signal (AID 1347086); note: nearly all actives have a fitted effect of over 70% in size; note: potency is the fitted concentration of half-maximal effect
# [7] = Primary qHTS to identify inhibitors of SARS-CoV-2 cell entry (AID 1645846); details: activity change, negative = inhibition: at 57.1 µM (top of the series) unless noted; note: nearly all actives have a fitted effect of over 45% in size; note: potency is the fitted concentration of half-maximal effect
# Outline: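 HEK293-ACE2 (Expi293F, stable hACE2), 1500 cells/well, o/n 37C; cpd 23 nL pin, 1 h; MLV-PP w/ SARS-CoV-2-S (Wuhan-Hu-1, Δ19 C-term); 48 h 37C; Bright-Glo luminescence; normalized vs S-PP and bald PP.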
# [8] = Cytotoxicity counterscreen for inhibitors of SARS-CoV-2 cell entry (AID 1645845); note: nearly all actives have a fitted effect of over 50% in size
# Outline: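 48 h compound treatment (after 1 h preincubation), HEK293-ACE2 cells, 37 C/5% CO2; ATP luminescence endpoint; normalized to cell wells and media blanks.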
# [9] = biological target: Peroxisome proliferator-activated receptor delta (Homo sapiens) (UniProt Q03181); assay: qHTS assay for small molecule agonists of peroxisome proliferator-activated receptor delta signaling (AID 588534)
# Outline: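 Cell-based beta-lactamase reporter assay run in agonist mode: cells seeded and incubated 5 hrs at 37 C, compounds added and incubated 18 hrs at 37 C. CCF4 dye fluorescence read after 2 hrs at RT; EC50 and efficacy from Hill fits.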
# [10] = Validation screen for inhibitors of Lassa infection (AID 463096); note: potency is the fitted concentration of half-maximal effect
# [11] = qHTS profiling of the MIPE4 collection as inhibitors of Plasmodium falciparum (3D7) proliferation (AID 743344; call rule not given here); details: P. falciparum 3D7 in erythrocytes, SYBR Green DNA fluorescence, 72 h; at 28.5 µM (top of the series) unless noted
# Outline: (§1)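 Erythrocytes infected with P. falciparum (0.3% parasitemia, 2.5% hematocrit) incubated with compounds 72 h at 37 C, 5% CO2. Lysis with saponin/Triton buffer containing SYBR Green I, overnight at room temperature in the dark; DNA fluorescence (485/535 nm) normalised to 0.29 uM artemisinin and DMSO.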
# [12] = qHTS profiling of the MIPE4 collection as inhibitors of Plasmodium falciparum (DD2) proliferation (AID 743345; call rule not given here); details: P. falciparum Dd2 in erythrocytes, SYBR Green DNA, 72 h; at 28.5 µM (top of the series) unless noted
# Outline: as §1
# [13] = qHTS profiling of the MIPE4 collection as inhibitors of Plasmodium falciparum (DD2) proliferation (Rep 2) (AID 743346; call rule not given here); details: P. falciparum Dd2 in erythrocytes, SYBR Green DNA, 72 h; at 28.5 µM (top of the series) unless noted
# Outline: as §1
# [14] = qHTS profiling of the MIPE4 collection as inhibitors of Plasmodium falciparum (HB3) proliferation (AID 743347; call rule not given here); details: P. falciparum HB3 in erythrocytes, SYBR Green DNA, 72 h; at 28.5 µM (top of the series) unless noted
# Outline: as §1
# Sequence of Nucleoprotein (Lymphocytic choriomeningitis virus (strain Armstrong)) (P09992 whole entry, looked up): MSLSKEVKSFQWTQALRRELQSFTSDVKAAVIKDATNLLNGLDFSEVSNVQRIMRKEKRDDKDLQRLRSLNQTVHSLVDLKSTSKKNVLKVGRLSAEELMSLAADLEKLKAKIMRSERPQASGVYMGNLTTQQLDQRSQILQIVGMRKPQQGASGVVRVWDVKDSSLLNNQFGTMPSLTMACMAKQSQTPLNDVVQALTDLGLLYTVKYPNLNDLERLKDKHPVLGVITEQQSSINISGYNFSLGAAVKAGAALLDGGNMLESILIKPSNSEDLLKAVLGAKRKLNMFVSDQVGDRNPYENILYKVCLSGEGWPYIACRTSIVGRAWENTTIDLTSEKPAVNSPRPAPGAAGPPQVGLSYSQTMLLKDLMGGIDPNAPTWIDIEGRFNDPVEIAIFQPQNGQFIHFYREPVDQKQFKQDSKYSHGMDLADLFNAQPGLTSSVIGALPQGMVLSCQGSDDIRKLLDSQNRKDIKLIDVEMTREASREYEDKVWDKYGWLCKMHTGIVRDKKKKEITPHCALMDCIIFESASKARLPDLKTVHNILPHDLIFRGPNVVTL
# Sequence of Alpha-galactosidase (Coffea arabica) (Q42656 whole entry, looked up): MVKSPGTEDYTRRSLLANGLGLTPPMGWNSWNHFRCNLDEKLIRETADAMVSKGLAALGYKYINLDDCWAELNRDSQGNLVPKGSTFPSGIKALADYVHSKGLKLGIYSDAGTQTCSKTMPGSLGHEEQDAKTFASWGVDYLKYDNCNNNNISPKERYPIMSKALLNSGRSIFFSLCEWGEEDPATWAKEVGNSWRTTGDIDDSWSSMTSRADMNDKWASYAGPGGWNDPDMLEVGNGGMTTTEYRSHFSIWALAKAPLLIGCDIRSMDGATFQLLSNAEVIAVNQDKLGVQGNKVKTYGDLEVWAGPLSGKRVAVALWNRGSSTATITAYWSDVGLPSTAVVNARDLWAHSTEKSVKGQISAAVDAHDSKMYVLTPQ
# Sequence of Peroxisome proliferator-activated receptor delta (Homo sapiens) (Q03181 whole entry, looked up): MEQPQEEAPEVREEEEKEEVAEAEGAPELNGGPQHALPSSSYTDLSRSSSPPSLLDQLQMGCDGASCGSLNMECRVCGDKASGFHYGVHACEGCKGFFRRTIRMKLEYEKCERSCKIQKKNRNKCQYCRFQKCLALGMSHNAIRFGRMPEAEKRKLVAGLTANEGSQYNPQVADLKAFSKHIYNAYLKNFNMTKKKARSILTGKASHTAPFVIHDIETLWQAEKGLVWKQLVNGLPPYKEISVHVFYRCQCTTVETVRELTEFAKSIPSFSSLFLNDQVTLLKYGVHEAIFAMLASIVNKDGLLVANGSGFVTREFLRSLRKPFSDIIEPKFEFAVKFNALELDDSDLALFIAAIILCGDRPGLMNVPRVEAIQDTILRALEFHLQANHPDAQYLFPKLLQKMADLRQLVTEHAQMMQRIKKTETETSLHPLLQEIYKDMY
smiles,measurement,setting,value
O=C(O)Cc1ccc(O)c(O)c1,outcome,[1],inactive
same,outcome,[2],inactive
same,outcome,[3],inactive
same,Potency,[4],inactive
same,Potency,[5],inactive
same,Potency,[6],inactive
COc1cc(C(C)C)c2c(c1)S(=O)(=O)N(COc1cc(=O)n3cccc(OCCN4CCCCC4)c3n1)C2=O,Potency,[4],inactive
same,Potency,[5],inactive
same,Potency,[6],inactive
same,"activity change, negative = inhibition",[7],-36.9%
CN(C)CCc1cc2c(c3c1ccc1ccccc13)OCO2,Potency,[4],inactive
same,Potency,[6],inactive
N#CC(c1ccnc(NCCc2cccnc2)n1)c1nc2ccccc2s1 (stereo not drawn),Potency,[4],inactive
same,Potency,[5],15.3 µM (active)
same,Potency,[8],inactive
same,Potency,[7],inactive
CCC(C)SSc1ncc[nH]1 (stereo not drawn),Potency,[4],inactive
same,Potency,[6],inactive
CCn1c(C(=O)N(C2CC2)C2CC2)cc2c3c(ncn3C)c(Nc3cc(C)n(C)n3)nc21,Potency,[4],inactive
same,Potency,[5],inactive
same,Potency,[6],inactive
same,"activity change, negative = inhibition",[7],-14.3%
NC(=Nc1ccccc1)NC(=O)c1nc(Cl)c(N)nc1N,outcome,[1],inactive
same,outcome,[2],inactive
same,outcome,[3],inactive
same,Potency,[4],inactive
same,Potency,[5],inactive
same,Potency,[6],inactive
CCOC(=O)N1CCN([N+]([O-])=NOc2ccc([N+](=O)[O-])cc2[N+](=O)[O-])CC1,Potency,[4],inactive
same,Potency,[6],inactive
O=C(Nc1ccccc1)c1cc([N+](=O)[O-])ccc1Cl,outcome,[2],inactive
same,outcome,[3],inactive
same,Potency,[9],inactive
same,Potency,[4],inactive
same,Potency,[5],inactive
O=c1[nH]c(=O)n([C@H]2C[C@@H](O)[C@@H](CO)O2)cc1C(F)(F)F,Potency,[4],inactive
same,Potency,[6],inactive
CC(N)(Cc1ccc(O)c(O)c1)C(=O)O (stereo not drawn),Potency,[10],inactive
same,outcome,[3],inactive
same,Potency,[4],inactive
same,Potency,[5],inactive
same,Potency,[6],inactive
OCc1ccc(-c2nn(Cc3ccccc3)c3ccccc23)o1,outcome,[2],inactive
same,Potency,[10],4.47 µM (active)
same,outcome,[3],inactive
same,Potency,[4],inactive
same,Potency,[5],inactive
same,Potency,[6],inactive
same,"activity change, negative = inhibition",[7],-87.6%
CC1OC(OC2CC(O)C3(CO)C4C(O)CC5(C)C(C6=CC(=O)OC6)CCC5(O)C4CCC3(O)C2)C(O)C(O)C1O (stereo not drawn),Potency,[4],inactive
same,Potency,[6],inactive
CNC(=O)[C@H](CC1=CN=C2C=CCC=C12)NC(=O)[C@@H](CC(=O)NO)CC(C)C,Potency,[4],15.3 µM (active)
same,Potency,[6],3.43 µM (active)
CCCC(=O)NCCc1c2n(c3ccc(OC)cc13)CCCc1ccccc1-2,outcome,[1],inactive
same,outcome,[2],inactive
same,Potency,[10],inactive
same,outcome,[3],inactive
same,Potency,[4],inactive
same,Potency,[5],inactive
Nc1ncnc2c1nc(Br)n2C1OC2COP(=O)(O)O[C@@H]2C1O (stereo partly drawn),outcome,[3],inactive
same,Potency,[4],inactive
same,Potency,[5],inactive
same,Potency,[6],inactive
CC(C)(C)NC(=O)Nc1cccc(Nc2ncc(F)c(NC(C)(C)CO)n2)c1,Potency,[4],inactive
same,Potency,[6],inactive
Cc1ccc(S(=O)(=O)N[C@@H](Cc2ccccc2)C(=O)CCl)cc1,outcome,[1],inactive
same,outcome,[2],inactive
same,Potency,[10],7.08 µM (active)
same,outcome,[3],inactive
same,Potency,[4],inactive
same,Potency,[5],inactive
same,Potency,[6],inactive
same,Potency,[8],inactive
Nc1nc(NCCNc2ncc(-n3ccnc3)c(-c3ccc(Cl)cc3Cl)n2)ccc1[N+](=O)[O-],Potency,[4],inactive
same,Potency,[5],15.3 µM (active)
same,Potency,[8],inactive
CC(N[C@H]1CCCC[C@H]1NC(=O)c1ccc(Cl)cc1)c1cccc2ccccc12 (stereo partly drawn),"parasite growth, % of DMSO control",[11],31.1%
same,"parasite growth remaining, % of DMSO control (lower = more inhibition)",[12],79.2%
same,"parasite growth, % of control (lower = inhibition)",[13],64%
same,"growth, % of control",[14],39.9%
same,Potency,[4],inactive
same,Potency,[5],3.43 µM (active)
same,Potency,[6],4.85 µM (active)
same,Potency,[8],inactive
same,Potency,[7],28.2 µM (active)
COc1ccc(-c2cc(=O)c3c(O)c(OC)c(OC)cc3o2)cc1O,Potency,[4],inactive
same,Potency,[6],inactive
Cc1cc(Nc2cc(CN3CCOCC3)c3nc(C)c(Cc4ccc(Cl)cc4F)n3n2)n[nH]1,Potency,[4],inactive
same,Potency,[6],inactive
NC(N)=Nc1nc(CSCCC(N)=NS(N)(=O)=O)cs1,Potency,[4],inactive
same,Potency,[6],inactive
Fc1ccc(CNc2ncnc3ccc(F)cc23)cc1,Potency,[4],19.3 µM (active)
same,Potency,[5],inactive
same,Potency,[6],24.3 µM (active)
same,Potency,[7],8.91 µM (active)
CCCCCC(O)c1cccc(OCc2ccc3ccccc3n2)c1 (stereo not drawn),Potency,[10],inactive
same,Potency,[4],inactive
same,Potency,[5],inactive
same,Potency,[6],inactive
CC(=O)O[C@@]12CO[C@@H]1C[C@H](O)[C@@]1(C)C(=O)[C@H](O)C3=C(C)[C@@H](OC(=O)[C@H](O)[C@@H](NC(=O)c4ccccc4)c4ccccc4)C[C@@](O)([C@@H](OC(=O)c4ccccc4)C12)C3(C)C (stereo partly drawn),Potency,[4],inactive
same,Potency,[6],inactive
Cn1c(=O)c(Oc2ccc(F)cc2F)cc2cnc(NC3CCOCC3)nc21,Potency,[4],inactive
same,Potency,[5],inactive
same,Potency,[6],inactive
same,Potency,[7],inactive
C[C@H](NC(=O)c1sccc1OCc1ccc(Cl)cc1)c1ccccc1,Potency,[4],inactive
same,Potency,[5],inactive
same,Potency,[8],inactive
CC[C@H](C)[C@@H]1NC(=O)CNC(=O)c2csc(n2)[C@H](C(C)(C)O)OC(=O)C(C)(C)[C@H](CCCC(C)(Cl)Cl)OC(=O)c2csc1n2,Potency,[4],inactive
same,Potency,[6],inactive
Nc1nc(Cl)nc2c1ncn2[C@@H]1O[C@H](COP(=O)(O)OP(=O)(O)OP(=O)(O)O)[C@@H](O)[C@H]1O,outcome,[3],inactive
same,Potency,[4],inactive
same,Potency,[5],inactive
same,Potency,[6],inactive
COc1cc(OC)c2c(c1Cl)O[C@@]1(C2=O)[C@H](C)CC(=O)C[C@@H]1OC,Potency,[4],inactive
same,Potency,[6],inactive
CC1=CC(O)C(O)C2(C)C1CC1OC(=O)C(O)C3C(C)C(O)C4(O)OCC13C42 (stereo not drawn),Potency,[4],inactive
same,Potency,[6],inactive
